Experimental findings from PubChem BioAssay (EPA / NIEHS) are described below.

What all share (details): mRNA level, 48 h; actives raise or lower the signal
Read-out in assay [1]: growth arrest and DNA damage 45 (GADD45G), GADD45G (gene 10912)
The assay can be described thus: LTEA_HepaRG_GADD45G: Life Technologies and Expression Analysis (LTEA) Assay for growth arrest and DNA damage 45 (GADD45G) using HepaRG (AID 2283499). A digest of the protocol:
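Gain or loss of GADD45G mRNA, quantified by TaqMan qRT-PCR against three housekeeping genes, is fitted in both directions relative to 0.5% DMSO. Human HepaRG cultures receive test chemical for 48 h at up to 100 uM.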

Read-out in assay [2]: Glutamate-cysteine ligase regulatory (GCLM), GCLM (gene 2730)
The assay can be described thus: LTEA_HepaRG_GCLM: Life Technologies and Expression Analysis (LTEA) Assay for Glutamate-cysteine ligase regulatory (GCLM) using HepaRG (AID 2283500). A digest of the protocol: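 Endpoint is GCLM transcript level by qRT-PCR, normalized to three housekeeping genes, after 48 h chemical exposure of human HepaRG cells (0.5% DMSO vehicle, top 100 uM, half-log dilutions). Fitting was bidirectional relative to DMSO.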

Read-out in assay [3]: Heat shock 70 kDa protein 1 (HSPA1A), gene 3303
As to the kind of experiment: LTEA_HepaRG_HSPA1A: Life Technologies and Expression Analysis (LTEA) Assay for Heat shock 70 kDa protein 1 (HSPA1A) using HepaRG (AID 2283502). A digest of the protocol: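 Cells were plated and cultured for 48 h, then switched to serum-free induction medium. Chemicals were added at eight half-log concentrations up to 100 uM for 48 h. RNA was then isolated and HSPA1A measured by qRT-PCR with bidirectional curve fitting against DMSO.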

Read-out in assay [4]: Hypoxia-inducible factor 1-alpha (Homo sapiens) (UniProt Q16665)
The assay can be described thus: LTEA_HepaRG_HIF1A: Life Technologies and Expression Analysis (LTEA) Assay for Hypoxia-inducible factor 1 (HIF1A) Trancription factor using HepaRG (AID 2283503). An outline of the steps:
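HIF1A transcript level read by qRT-PCR (ACTB, GAPDH, POLR2A normalization) after 48 h chemical exposure of HepaRG cultures. Eight half-log concentrations, top 100 uM, 0.5% DMSO vehicle, duplicates; bidirectional curve fit against DMSO baseline.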

Read-out in a further assay: HGF (gene 3082)
As to the kind of experiment: LTEA_HepaRG_HGF: Life Technologies and Expression Analysis (LTEA) Assay for Hepatocyte Growth Facto (HGF) using HepaRG (AID 2283505). An outline of the steps: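 Read-out is HGF transcript level by qRT-PCR, normalized to three housekeeping genes, fitted bidirectionally against 0.5% DMSO vehicle. Human HepaRG cells received test chemicals for 48 h at up to 100 uM.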

Read-out in assay [5]: Insulin Like Growth Factor 1 (IGF1), IGF1 (gene 3479)
The assay can be described thus: LTEA_HepaRG_IGF1: Life Technologies and Expression Analysis (LTEA) Assay for Insulin Like Growth Factor 1 (IGF1) using HepaRG (AID 2283506). An outline of the steps: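 Cells are thawed, plated and cultured 48 h, then exposed in duplicate to chemical (highest 100 uM, half-log steps, 0.5% DMSO) for another 48 h. Total RNA is analysed by Fluidigm qRT-PCR for IGF1 expression relative to vehicle.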

Read-out in assay [6]: Intercellular Adhesion Molecule 1 (ICAM1), ICAM1 (gene 3383)
As to the kind of experiment: LTEA_HepaRG_ICAM1: Life Technologies and Expression Analysis (LTEA) Assay for Intercellular Adhesion Molecule 1 (ICAM1) using HepaRG (AID 2283507). A digest of the protocol:
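Readout is qRT-PCR mRNA level, normalized to three housekeeping genes and fitted bidirectionally against 0.5% DMSO vehicle. Human HepaRG cultures received compound for 48 h, top concentration 100 uM with half-log dilutions.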

Read-out in assay [7]: 3-Hydroxy-3-Methylglutaryl-CoA Synthase 2 (HMGCS2), HMGCS2 (gene 3158)
As to the kind of experiment: LTEA_HepaRG_HMGCS2: Life Technologies and Expression Analysis (LTEA) Assay for 3-Hydroxy-3-Methylglutaryl-CoA Synthase 2 (HMGCS2) using HepaRG (AID 2283504). A digest of the protocol:
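HepaRG, plated 48 h then switched to serum-free induction media; cmpd 8-pt, max 100 uM, 1/2-log, 0.5% DMSO, n=2, 48 h. HMGCS2 mRNA by Fluidigm TaqMan qRT-PCR, ACTB/GAPDH/POLR2A norm; bidirectional fit vs DMSO.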

Read-out in assay [8]: Insulin-like growth factor-binding protein 1 (IGFBP1), IGFBP1 (gene 3484)
The assay can be described thus: LTEA_HepaRG_IGFBP1: Life Technologies and Expression Analysis (LTEA) Assay for Insulin-like growth factor-binding protein 1 (IGFBP1) using HepaRG (AID 2283508). A digest of the protocol:
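Thawed HepaRG cells are plated for 48 h, switched to serum-free induction medium, then dosed in duplicate for another 48 h (100 uM top, half-log steps). Lysates in RLT go to qRT-PCR, and gain or loss of signal is fitted relative to vehicle.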

Each structure is given as a SMILES string. Activity calls are given as the source filed them. The calls were made as follows: active = hit-call score of the fitted dose curve at least 0.9, where 1 is the maximum; inactive = score below 0.9.

Hypoxia-inducible factor 1-alpha (Homo sapiens), sequence (Q16665 whole entry, looked up): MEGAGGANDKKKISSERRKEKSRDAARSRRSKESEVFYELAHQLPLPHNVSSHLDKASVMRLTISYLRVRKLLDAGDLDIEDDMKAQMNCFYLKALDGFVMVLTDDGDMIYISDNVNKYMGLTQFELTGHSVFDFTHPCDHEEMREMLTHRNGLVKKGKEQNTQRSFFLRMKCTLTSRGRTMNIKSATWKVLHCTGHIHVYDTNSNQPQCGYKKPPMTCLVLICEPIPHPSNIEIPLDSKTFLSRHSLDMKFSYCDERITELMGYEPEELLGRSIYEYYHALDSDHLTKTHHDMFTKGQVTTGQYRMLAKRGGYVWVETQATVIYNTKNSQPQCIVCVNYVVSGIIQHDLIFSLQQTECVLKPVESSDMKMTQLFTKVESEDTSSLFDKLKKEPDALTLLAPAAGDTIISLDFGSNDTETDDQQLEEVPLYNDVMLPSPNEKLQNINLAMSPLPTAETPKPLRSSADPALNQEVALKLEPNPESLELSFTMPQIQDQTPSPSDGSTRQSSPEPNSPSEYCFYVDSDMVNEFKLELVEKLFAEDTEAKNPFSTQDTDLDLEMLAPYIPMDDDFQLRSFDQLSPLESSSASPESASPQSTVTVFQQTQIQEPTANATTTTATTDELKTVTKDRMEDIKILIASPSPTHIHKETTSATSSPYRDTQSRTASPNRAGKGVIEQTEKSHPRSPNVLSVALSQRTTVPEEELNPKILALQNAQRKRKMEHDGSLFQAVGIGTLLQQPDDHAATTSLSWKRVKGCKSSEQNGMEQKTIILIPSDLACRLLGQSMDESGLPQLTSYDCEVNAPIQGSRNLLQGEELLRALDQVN

For `NC(=O)N1C(=O)C(C(=O)c2cc(Cl)cs2)c2cc(F)c(Cl)cc21` (stereo not given), the AC50 was 30.4 µM (active) in assay [1]; 72.3 µM (active) in [3]; 22.7 µM (active) in assay [4]; 24.8 µM (active) in [5]; 19.9 µM (active) in assay [6]. In addition, the outcome (in [2]; in the assay with HGF (gene 3082)) was inactive.
Turning to `CCCCC(CC)COC(=O)CCCCC(=O)OCc1ccccc1` (stereo not given), the compound was called inactive (in assay [1]; in assay [2]; in assay [3]; in [4]; in assay [7]; in the assay with HGF (gene 3082)). Moreover, the call in assay [5], in assay [6] and in assay [8] was inactive.
Regarding `CC(C)(C)CC(C)(C)c1ccc(O)c(-n2nc3ccccc3n2)c1`, the result (in assay [1]; in [2]; in [4]; in the assay with HGF (gene 3082); in assay [6]) was inactive. Moreover, the figures for the AC50 in [3] and in assay [5] were 72.7 µM (active) and 50 µM (active), respectively.
As for `CCCCCCCCC(=O)O`, the compound was called inactive (in assay [1]; in assay [2]; in [3]; in assay [4]; in the assay with HGF (gene 3082); in [5]). Also, the compound was classed as inactive in assay [6] and in assay [8].
Take `COCC(C)O` (stereo not given): the compound was called inactive (in [1]; in [2]; in assay [3]; in [4]; with HGF (gene 3082); in [5]). The compound was called inactive in assay [6] and in assay [8].
As for `CC[C@H](c1ccc(O)cc1)[C@@H](CC)c1ccc(O)cc1`, the AC50 in assay [1] is 66.3 µM (active); in assay [2], 70.2 µM (active); in [3] it was 94.4 µM (active); in assay [7] it was 79.4 µM (active); in assay [5] it was 86.3 µM (active). Besides, the call (with HGF (gene 3082); in [6]) was inactive.
On to `CC(C)(C)c1ccc(O)c(C(C)(C)C)c1`, for which the compound was called inactive (in [1]; in [2]; in assay [3]; in assay [4]; with HGF (gene 3082); in assay [5]). For the same compound, in assay [6], the outcome was inactive.
On to `CC(C)(C)c1cc(C(C)(C)C)c(O)c(C(C)(C)C)c1`, for which the compound was classed as inactive (in assay [1]; in [2]; in [3]; in assay [4]; with HGF (gene 3082); in assay [5]). Besides, in [6], the outcome was inactive.
`Oc1cccc(O)c1`: the outcome (in assay [1]; in assay [2]; in assay [3]; in assay [4]; in the assay with HGF (gene 3082); in [5]) was inactive. Also, the outcome in assay [6] was inactive.
With `Nc1cccc2c(N)cccc12`, the compound was classed as inactive (in assay [1]; in [2]; in assay [3]; in assay [4]; with HGF (gene 3082); in assay [5]). Further, in [6], the call was inactive.
Regarding `CC1=C(/C=C/C(C)=C/C=C/C(C)=C/C(=O)O)C(C)(C)CCC1`, the compound was classed as inactive (in [1]; in the assay with HGF (gene 3082); in [8]). The AC50 is 25.8 µM (active) in [2] and 31.8 µM (active) in assay [5].
Consider `CCCCOCCO`, for which the result (in [1]; in assay [2]; in assay [3]; in assay [4]; in assay [7]; with HGF (gene 3082)) was inactive. Besides, the call in assay [5], in assay [6] and in assay [8] was inactive.
As to `CCCCCCCCCCCCCCCS(=O)(=O)Oc1ccccc1`, the compound was called inactive (in [1]; in assay [2]; in assay [3]; in [4]; with HGF (gene 3082); in assay [6]). The AC50 in assay [5] was 27.5 µM (active).
For the compound `CCCOc1sc(C(=O)N2CCC(c3cc(CN)ccc3F)CC2)c(C)c1Br`, the result (in assay [1]; in [2]; in assay [3]; in assay [4]; with HGF (gene 3082); in [5]) was inactive. Also, the compound was classed as inactive in [6].
As for `CCCCCCCC(=O)O`, the compound was called inactive (in [1]; in assay [2]; in assay [3]; in [4]; in the assay with HGF (gene 3082); in assay [5]). In addition, the AC50 in assay [6] is 0.405 µM (active).
Consider `CCCCCCC(=O)O`, for which the result (in assay [1]; in assay [2]; in assay [3]; in assay [4]; with HGF (gene 3082); in [5]) was inactive. In addition, in [6], the outcome was inactive.
Consider `O=C(OCCOCCOC(=O)c1ccccc1)c1ccccc1`, for which the call (in assay [1]; in assay [2]; in assay [3]; in assay [4]; in assay [7]; with HGF (gene 3082)) was inactive. Also, the call in assay [5], in assay [6] and in [8] was inactive.

As a reminder, the AC50 is the concentration giving half of the maximal activity seen.
